Data reported in PubChem BioAssay (NCI).
The panel holds about 83,000 compounds, 20% with a hit somewhere; the sample as a whole holds those more often.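 Cells were grown in 96-well plates and exposed to the test compound at a single concentration for 48 hours; results are reported as percent growth, with values below 10 considered active.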 Calls of active or inactive are those of the source.

Columns and labels:
Experiment in all cases: NCI-60 one-dose screen, 48 h (100 = growth as untreated, 0 = no growth, -100 = all killed)
Settings in all cases: 10 µM unless noted
[1] = system: T-47D breast
[2] = system: BT-549 breast
[3] = system: MDA-MB-435 melanoma
[4] = system: SW-620 colon
[5] = system: MCF7 breast
[6] = system: HCT-116 colon
[7] = system: HCC-2998 colon
[8] = system: KM12 colon

Measured: growth

O=C(CC12CC3CC(CC(C3)C1)C2)NCCOCCOCCNC(=O)c1cc2c(o1)C(=O)c1ccccc1C2=O
active: [1] -11.8% | [2] -93.7% | [3] -97.7% | [4] -28.4% | [5] -68.4% | [6] -8.18% | [7] -86.9% | [8] -23.9%

CCCCN1CCN(c2ccc3nc(-c4ccc5nc(-c6ccc(OCC)c(OCC)c6)[nH]c5c4)[nH]c3c2)CC1
inactive: [1] 39.9%
active: [2] -23% | [3] -41.2% | [4] -80.3% | [5] -69.6% | [6] -79.7% | [7] -80.4% | [8] -65.6%

CCOC(=O)C1C(=O)C=C(c2cnccn2)CC1c1ccc(OC)c(OC)c1 (centres undefined)
inactive: [1] 83.5% | [2] 71.5% | [3] 106% | [4] 106% | [5] 93.1% | [6] 79.7% | [7] 99% | [8] 102%

COc1cc(C2C=C(c3cccc(NC(C)=O)c3)Nc3ncnn32)cc(OC)c1OC (centres undefined)
inactive: [1] 64.7% | [4] 27.6% | [5] 18.3% | [6] 20.3% | [7] 24% | [8] 15.2%
active: [2] -0.0208% | [3] -47.7%

CN(C)CCN1C(=O)c2cccc3c(-c4ccc(-c5nc6c7ccccc7c7ccccc7c6[nH]5)cc4)ccc(c23)C1=O
inactive: [1] 86.7% | [2] 104% | [3] 114% | [4] 86% | [5] 36.2% | [6] 65.1% | [7] 104% | [8] 75.8%

CCOC(=O)c1sc(-c2ccc(OS(=O)(=O)c3ccc(C(C)(C)C)cc3)c(C=O)c2)nc1C
inactive: [1] 31.2% | [2] 53.6% | [3] 57.2% | [4] 19.9% | [5] 33.9% | [6] 15.2% | [7] 52.4% | [8] 17.9%

CN(C)CCOC(=O)Nc1ccc(Cl)cc1
inactive: [1] 101% | [2] 82% | [3] 112% | [4] 104% | [5] 94.4% | [6] 86.8% | [7] 102% | [8] 104%

O=C1NC(=S)S/C1=C\N1N=C(c2ccc(Cl)cc2)CC1c1ccc(F)cc1 (centres undefined)
inactive: [1] 72.2% | [2] 100% | [3] 97.2% | [4] 92.1% | [5] 71.9% | [6] 81.9% | [7] 100% | [8] 87.4%

C=C(C)[C@@H]1CC[C@@]2(C(=O)O)CC[C@]3(C)C(CCC4[C@@]5(C)CCC(OS(=O)(=O)c6ccccc6)C(C)(C)C5CC[C@]43C)C12 (some centres undefined)
inactive: [1] 34.9% | [2] 58.9% | [3] 59.4% | [4] 48.8% | [5] 50.6% | [6] 25.7% | [7] 33.9% | [8] 31.4%

O=C1C2=C(CCN(Cc3ccccc3)C2)N2CCN=C2N1Cc1ccc(F)cc1F
inactive: [1] 33.4% | [2] 34.6% | [3] 32.3% | [4] 40.9% | [5] 30.1% | [6] 23.3% | [7] 34.3% | [8] 44.7%

CC(/C=N/NC(=O)c1cc(-c2ccco2)[nH]n1)=C\c1ccccc1
inactive: [1] 96.6% | [2] 101% | [3] 89.9% | [4] 101% | [5] 99.8% | [6] 99.3% | [7] 106% | [8] 93.9%

O=C(Nc1ccccc1)c1sc(-c2cccc(C(F)(F)F)c2)cc1O
inactive: [1] 59.3% | [2] 70.8% | [3] 77.9% | [4] 76.1% | [5] 74.7% | [6] 67.9% | [7] 98.2% | [8] 92.3%

COc1ccc(/C(C)=C(\c2ccc(Cl)cc2)c2ccc(OCCN(C)C)cc2)cc1F
inactive: [1] 77.3% | [2] 87.7% | [3] 51.5% | [4] 54.8% | [5] 31.8% | [6] 43.6% | [7] 25.4% | [8] 34.2%

CN(C)CN1CCN(c2ccc3nc(-c4ccc5nc(-c6ccc(C(F)(F)F)cc6)[nH]c5c4)[nH]c3c2)CC1
active: [5] 9.58%
inactive: [1] 61.4% | [2] 86.2% | [3] 40.9% | [4] 27% | [6] 23.8% | [7] 84.7% | [8] 26.5%

CCOC(=O)c1c(C)nc2c(c1N)/C(=C/c1ccc(OC)cc1)C(=O)N2Cc1ccc(F)cc1
active: [1] -0.0776% | [2] -85.5% | [3] -62.1% | [4] -58.9% | [5] -35.7% | [6] -85.4% | [7] -83.7% | [8] -59.7%

CNC(=O)NCC1OC(n2cnc3c(NC(=O)Nc4ccccc4)ncnc32)C2OC(C)(C)OC12 (centres undefined)
inactive: [1] 74.7% | [2] 71.7% | [3] 101% | [4] 91.1% | [5] 85.4% | [6] 81.1% | [7] 95.5% | [8] 89.9%

COc1ccc(C2CC(c3cnccn3)=NN2)cc1OC (centres undefined)
inactive: [1] 98.7% | [2] 83.1% | [3] 117% | [4] 109% | [5] 92.8% | [6] 85.7% | [7] 99.4% | [8] 109%

CN(CCC(=O)/C(=C\c1ccccc1)c1ccc(Cl)cc1)Cc1ccccc1
active: [3] 1.24% | [4] 4.45% | [6] 2.49%
inactive: [1] 15.3% | [2] 12.7% | [5] 28.3% | [7] 105% | [8] 67.1%

CCO/C=N/C1=C(C#N)C(c2ccc(OC)cc2)c2c(c3ccccc3n(C)c2=O)O1 (centres undefined)
inactive: [1] 101% | [2] 117% | [3] 107% | [4] 101% | [5] 94.8% | [6] 102% | [7] 106% | [8] 103%

C[C@@H]1CC[C@@H]2[C@@H]1[C@H](OC(=O)/C=C/c1ccccc1)[C@]1(C3CCCCC3)C[C@@H](NC(=O)CO)[C@@]2(C)O1
inactive: [1] 95% | [2] 98.6% | [3] 94.3% | [4] 90% | [5] 89.6% | [6] 85.7% | [7] 95.4% | [8] 103%

Cc1cc(-c2noc(C(F)(F)F)n2)ccc1N1CCN(c2cc(C(=O)N(C)C)no2)CC1
inactive: [1] 46.6% | [2] 66.6% | [3] 71% | [4] 84.7% | [5] 55.5% | [6] 45.7% | [7] 80.8% | [8] 85.2%

O=[N+]([O-])c1ccc2[nH]cc(-c3c4ccsc4cc4[nH]c5ccc([N+](=O)[O-])cc5c34)c2c1
inactive: [2] 24.7% | [4] 25%
active: [1] 7.11% | [3] -27.6% | [5] 9.14% | [6] 2.78% | [7] 7.3% | [8] 3.79%

O=C(CC12CC3CC(CC(C3)C1)C2)NCCOCCOCCOCCNC(=O)c1cc2c(o1)C(=O)c1ccccc1C2=O
active: [1] 1.06% | [2] -90.6% | [3] -96.8% | [4] -10.6% | [5] -67.2% | [6] -19.6% | [7] -73.7% | [8] 2.29%

CCNCCNc1cc(-c2ccc(F)cc2)c(C#N)c2nc3ccccc3n12
inactive: [1] 21.3% | [2] 70.9% | [4] 10.8% | [5] 35.4% | [6] 24.5% | [7] 53.5% | [8] 66.4%
active: [3] -62.7%

O=C1Nc2ccccc2SC1C1SC(=S)N(Cc2ccccc2)C1=O (centres undefined)
active: [3] 0.237% | [8] -48.5%
inactive: [1] 24.1% | [2] 42.4% | [4] 20.9% | [5] 17.8% | [6] 42.8% | [7] 136%

COc1ccc(/C(C)=C(\c2ccc(Cl)cc2)c2ccc(OCCCN(C)C)cc2)cc1F
inactive: [1] 67.5% | [2] 88.3% | [3] 29.4% | [4] 38.3% | [5] 13% | [6] 21.2% | [7] 48.2% | [8] 29.2%

CCn1c(Sc2nnc(NC(=O)CSC(=S)N3CCCCC3)s2)nc2c1c(=O)n(C)c(=O)n2C
active: [3] 6.74%
inactive: [1] 86.9% | [2] 79.7% | [4] 61.8% | [5] 91.9% | [6] 87.7% | [7] 81.9% | [8] 64.2%

CN1CCC(=C2c3ccccc3C=Cc3ccccc32)CC1
inactive: [1] 72.6% | [2] 113% | [3] 80.2% | [4] 81.1% | [5] 80.5% | [6] 66.3% | [7] 92.5% | [8] 94.4%
